Shiga toxin inh: Shiga toxin inhibition; Vero cells, Shiga toxin protein synthesis inhibition reporter; inhibition, % at 38.7 µM; 290,000 tested, 9.2% active; in the data active = inhibition mostly above about 28%, no sharp cut-off; inactive = mostly below about 43%; also: 0% is about no effect
AMA1-RON2 inh: disrupts binding of P. falciparum AMA1 to RON2; AlphaScreen AMA1-biotinylated RON2 peptide binding; Potency, µM (highest dose often 58.2 µM), for the others: at the top dose activity change, negative = inhibition, most hits filed as inhibitors; 360,000 tested, 0.2% active; AID 720542;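 also: potency is read from the fitted curve at half-maximal effect; 0% = vehicle wells and -100% = peptide control; nearly all actives have a fitted effect of over 45% in size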
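AMA1 (3D7) with his tag at 25 nM final met compounds first, then biotinylated RON2 peptide at 25 nM; detection used donor plus acceptor beads, 10 µg/mL apiece, read by AlphaScreen after 30 min at room temperature.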
SARS PLP yeast: blocks SARS-CoV papain-like protease in a yeast assay; S. cerevisiae expressing SARS-CoV PLpro, growth rescue; Potency, µM (series often up to 32.9 µM), without a hit: top-dose activity, positive = growth rescue, actives largely listed as activators; 330,000 tested, 0.19% active; AID 485353; calls by dose curve; also: potency is read from the fitted curve at half-maximal effect; 0% is about no effect; nearly all actives have a fitted effect of over 55% in size
Pf growth 48h: P. falciparum growth inhibition at 48 hours (one generation); P. falciparum luciferase growth in erythrocytes, 48 h; Potency, µM (titrated, usually from 28.7 µM), for inactives: at the highest dose activity change, negative = inhibition, usual class: inhibitors; 310,000 tested, 5.9% active; AID 504832; also: potency is read from the fitted curve at half-maximal effect; % is scaled to controls: 0 for no effect and ±100 for the full control effect
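A one-generation exposure of luciferase-tagged malaria parasites in RPMI 1640/Albumax erythrocyte culture, 37 C and 5% CO2. Inhibition is inferred from decreased luminescence after adding detection reagent.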
CHX counter: counter-screen hit for Shiga toxin inhibitors, cycloheximide. cell reporter, cycloheximide protein synthesis inhibition counterscreen. 300,000 tested, 12% active. max response, %; in the data active = max response mostly above about 13%, no sharp cut-off; inactive = mostly below about 14%; also: read at 38.3 µM for the half of the compounds with a filed dose; 0% is about no effect
Pf growth 96h: inhibits malaria parasite growth, 96 h | P. falciparum luciferase reporter growth, 96 h | Potency, µM (top dose mostly 28.7 µM), for the others: at the top dose activity change, negative = inhibition, hits mostly inhibitors | 320,000 tested, 6.9% active; also: potency is read from the fitted curve at half-maximal effect; % is scaled to controls: 0 for no effect and ±100 for the full control effect
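Compounds incubated with erythrocytes infected by luciferase-expressing P. falciparum (2% hematocrit, 0.05% parasitemia final) for 96 hours, 37 C in 5% CO2. Growth inhibition scored as decreased luciferase luminescence.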
* = called active by the depositor; ? = inconclusive; . = not tested or not shown; + = active, no number; [ ] = remark or other dose. In the library only some 19% were active in any assay of this set; here they are far more common. Unless noted, calls follow the shape of the dose curve; as a rule, active = well fitted curve in the direction sought with a large enough effect; inconclusive = small, poorly fitted or top-dose-only effect, or another doubt; inactive = no such curve, though single readings can be large; an effect the other way counts as inactive or inconclusive.

SMILES	Shiga toxin inh	AMA1-RON2 inh	SARS PLP yeast	Pf growth 48h	CHX counter	Pf growth 96h
Nc1nc(-c2nc3ccccc3[nH]2)cs1	70*	33%	-5%	79%	33*	-8%
CN(c1ccccc1)S(=O)(=O)c1cccc(NC(=O)c2ccc(Cl)c([N+](=O)[O-])c2)c1	.	-8%[11.6 µM]	.	.	.	.
CSc1nnc([C@H](Cc2c[nH]c3ccccc23)NC(=O)OC(C)(C)C)o1	65*	-12%	0%	-6%	26*	12%
CCOC(=O)C1=NN(C(=O)c2ccccc2)C(O)(c2ccc(C)cc2)C1 (stereo not drawn)	89*	84%	-19%	5%	45*	-1%
COc1ccc(N2CCN(C(=O)CN(c3ccccc3)S(=O)(=O)c3ccc(OC)cc3)CC2)cc1	-22	-25%	7%	-29%	-3	.
CCCCN1CC(=O)N2[C@H](c3ccc(OC)cc3)[C@@H]3C(=O)N(CC)C(=O)[C@@H]3[C@]2(C)C1=O	7	14%	0%	-1%	0	5%
N=c1n(CC(=O)c2ccc(Br)cc2)c2ccccc2n1Cc1ccccc1	.	17%	-12%	?	.	?
CN(C)c1ccc(/C=N/NC(=O)COc2ccccc2)cc1	44*	-3%	-2%	376%	38*	34%
COC(=O)c1ccc(Cn2cc(C(F)(F)F)cc([N+](=O)[O-])c2=O)cc1	-13	0%	-1%	-1%	-3	-25%
Cc1cccc(C)c1NC(=S)NC(=O)c1cccc(Cl)c1	.	71%	.	.	.	.
O=C(Nc1ccc2[nH]c(=O)[nH]c2c1)c1cc(F)c(F)cc1Cl	25	-6%	4%	10%	8	-2%
COc1ccc(N(CC(=O)Nc2ccc(S(=O)(=O)N3CCOCC3)cc2)S(=O)(=O)c2ccccc2)cc1	23	-2%	2%	10µM*	-1	.
COc1cccc(CC(=O)Nc2nc(C)cs2)c1	72*	-1%	0%	87%	43*	185%
Cc1ccc(/C(O)=C2/C(=O)C(=O)N(CCN3CCOCC3)C2c2cccs2)cc1 (stereo not drawn)	20	-16%	-2%	1%	11*	-11%
O=C(COc1ccccc1)NC1CCSC1=O (stereo not drawn)	9	0%	0%	24%	7	33%
O=C(NCCc1ccccc1)c1ccc(NCC2CCCO2)c([N+](=O)[O-])c1 (stereo not drawn)	117*	-9%	-4%	87%	43*	27%
COc1ccc(C2Nc3ccccc3C(=O)N2NS(=O)(=O)c2ccc(C)cc2)cc1OC (stereo not drawn)	-6	-4%	4%	-11%	-2	?
CCOC(=O)C1=C(COC(=O)c2ccc(OC)c(OC)c2OC)NC(=O)NC1C (stereo not drawn)	.	-2%	1%	38%	.	59%
COCCNC(=O)C1(C)CCCN(C(=O)c2ccc(C)c(F)c2)C1 (stereo not drawn)	.	-4%	.	.	.	.
COC(=O)N1CCc2c(sc(NC(=O)C3COc4ccccc4O3)c2C(N)=O)C1 (stereo not drawn)	.	13%	2%	15µM*	.	?
CC(C)=CCCC(C)CN1CCC(N2CCC(C(=O)N3CCOCC3)CC2)CC1 (stereo not drawn)	-10	-7%	0%	?	-2	27%
O=C(NCC(c1ccco1)N1CCCCC1)c1ccc(OCc2ccccc2)cc1 (stereo not drawn)	-4	-5%	-4%	?	1	?
CC(=O)c1cccc(CN2CCN(Cc3ccccc3)C(CCO)C2)c1 (stereo not drawn)	27	12%	0%	0%	-3	23%
CC(C(=O)Nc1ccc2c(c1)OCCO2)N(C)CC(=O)Nc1ccccc1Br (stereo not drawn)	.	60%	0%	?	.	?
O=C(CSc1nnc(-c2ccccc2Cl)o1)N1CCOCC1	93*	-13%	-1%	155%	36*	-3%
SMILES	Shiga toxin inh	AMA1-RON2 inh	SARS PLP yeast	Pf growth 48h	CHX counter	Pf growth 96h
O=C(O)/C=C\C(=O)Nc1ccccc1C#Cc1ccccc1	+	4%	-30%	127%	59*	89%
Cc1cc(C)n(-c2cc(N3CCN(C(=O)c4cccc(Br)c4)CC3)ccc2[N+](=O)[O-])n1	-8	-19%	0%	?	17	9.3µM*
Cc1c(/C=N/Nc2nc3ccccc3[nH]2)c2ccccc2n1C	76*	-32%	-17%	0.52µM*	24*	0.47µM*
COc1ccc(C)cc1-n1c(SCC(=O)NC2CC2)nc2ccccc2c1=O	.	1%	5%	?	.	-30%
CSc1ccc(/C=C/C(=O)c2c(O)cc(C)oc2=O)cc1	52*	84%	-1%	?	37*	?
CCc1ccc(CN(C)C(=O)c2cc(COc3ccc(OC)cc3Cl)on2)nc1	84*	24%	0%	29%	68*	7%
O=C(CNC(=O)c1sc2ccccc2c1Cl)OCc1ccccc1	-5	32%	-8%	7%	11	0%
CCc1c(C(=O)N/N=C/c2ccsc2)csc1C	+	6%	-7%	-23%	39*	20%
CN1CCN(C(c2ccc(F)cc2)c2ccc3cccnc3c2O)CC1 (stereo not drawn)	.	44%	.	.	.	.
O=c1[nH]c(=O)n(-c2ccc(Br)cc2)c(O)c1C=NC(CO)(CO)CO	-2	6%	2%	?	-2	0%
Cc1ccc(S(=O)(=O)NCc2ccccc2)cc1C(=O)NCC(=O)Nc1c(C)cccc1C	.	-6%	.	.	.	.
COC(=O)c1c(-c2ccc(F)cc2)csc1NC(=O)C1CCCO1 (stereo not drawn)	68	-21%	-1%	17%	26*	-23%
Oc1ccccc1-c1ccccc1	.	.	.	-8%	.	-5%
O=C(NCc1cccnc1)C12CC3CC(CC(Cl)(C3)C1)C2	16*	39%	2%	?	17	?
Cc1cccn2c(=O)c3cc(C(=O)NCCN4CCOCC4)c(=N)n(CCc4ccccc4)c3nc12	-4	20%	-1%	0.47µM*	-2	-8%
O=C(CCCOc1ccc(Cl)cc1Cl)N1CCc2ccccc2C1	-1	7%	-17%	-6%	2	?
COc1ccc2c(-c3ccccc3)cc(SCC(=O)NC3CCS(=O)(=O)C3)nc2c1 (stereo not drawn)	-12	12%	17%	0%	-5	173%
CCC(C)[C@H](NC(=O)[C@@H]1Cc2ccccc2CN1)C(=O)Nc1ccc2c(c1)OCO2 (stereo partly drawn)	38*	24%	2%	?	30*	?
Cc1ccc(CNC(=O)N2CCN(S(=O)(=O)c3ccccc3)CC2)cc1	-7	1%	0%	27%	-1	14%
O=c1c(Cl)c(N2CCN(c3ccc(F)cc3)CC2)cnn1-c1nc2ccccc2s1	75*	13%	6%	196%	39*	184%
CCOC(=O)CNC(=O)CSc1nnc(NC(=O)c2ccc(S(=O)(=O)N3CCOCC3)cc2)s1	-3	4%	-6%	3%	-5	32%
Cc1ccc(NC(CC(=O)c2ccccc2)c2ccc(F)cc2)cc1 (stereo not drawn)	69*	-12%	4%	36%	50*	46%

High-throughput results (PubChem)
